Compounds without any hit were thinned out: in the full panel of roughly 83,000, 20% have a hit.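 Assay: single dose, 48 h. Readout: percent growth (0 = no net growth; negative = cell death). Active: <10.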 A number with no mark means an inactive call. Calls of active or inactive are those of the source.
These compounds were tested on OVCAR-8 ovarian (assay: NCI-60 one-dose screen, 48 h (100 = growth as untreated, 0 = no growth, -100 = all killed)). Conditions: 10 µM unless noted.
`Brc1ccc(-c2nc3ccccc3s2)cc1` was tested, and the growth was 106%. With `c1cc[c]([Bi]([c]2ccccc2)[c]2ccccc2)cc1` the growth was 101%. In the case of `O=C1/C(=N\c2cc(=O)[nH]n2S(=O)(=O)c2ccccc2)Nc2ccccc21`, the growth is reported as 102%. `COc1ccc(/C=C/C(=O)/C=C/c2cc3ccccc3[nH]c2=O)cc1` was tested, and the growth was -11.8% (active). `C/C=C/C/C=C/[C@H](C)C[C@H](O)[C@@H]1C[C@@H]2O[C@H]2/C=C/[C@@H]2OC(C)(C)O[C@H]2/C=C/C[C@H](C)CC(=O)O1` was tested, and the growth was 15.8%. Work on `COC1(OC)N=C(N)C2(C#N)C3(C(=O)Nc4ccccc43)C12C#N` (configuration not stated) yielded a growth of 94.2%. `C/C=C/C/C=C/[C@H](C)C[C@H](O)[C@@H]1C[C@@H]2O[C@H]2/C=C/[C@H](O)[C@@H](O)/C=C/C[C@H](C)CC(=O)O1` showed a growth of 63.7%. For `COc1cc(-c2nc3c(c(C)nc4c3nnn4-c3ccccc3)c(=O)o2)cc(OC)c1OC`, the growth was 107%. `CCC(C)C1NC(=O)C(CC(C)C)NC(=O)C(C)NC(=O)C(C(C)C)NC(=O)C(CCCCN)NC(=O)C(CC(C)C)NC(=O)C(C(C)C)NC(=O)[C@H](C)NC(=O)C(C(C)CC)NC(=O)C(CCCN=C(N)N)NC(=O)C(CCCCN)NC(=O)C(CCCN=C(N)N)NC(=O)C(CCCCN)NC(=O)C([C@H](C)CC)NC(=O)C(CCCCN)NC1=O` (some centres not stated) gave a growth of 11.7%. In the case of `COc1ccc(-c2nc(SCC(C)C)nc(Nc3ccc(C(=O)O)cc3)c2C#N)cc1`, the growth is reported as 97.1%. `O=S(=O)(O)CCI` gave a growth of 113%. With `Nc1nc2c(c3cnccc13)C(c1cccc(Cl)c1)Cc1cnccc1-2` (configuration not stated) the growth was 29.3%. `Oc1ccccc1\C=N/N=C/C=C/c1ccccc1` gave a growth of 103%. Compound `COC(=O)c1ccc2[nH]c(O)c(C(=Nc3ccc(N(C)C(=O)CN4CCN(C)CC4)cc3)c3ccc(N)cc3)c2c1` has a growth of 116%. `CC(C)OC(=O)c1ccc2n1CCCc1cnc(Nc3ccccc3)nc1-2` was tested, and the growth was 82.4%. With `CC(=O)Nc1ccc(C(=O)/C=C/c2ccc(N(C)C)cc2)cc1` the growth was 102%. For `CCOC(=O)C1=C(c2ccccc2)NC(=O)NC1CN1C(=O)c2ccccc2C1=O` (configuration not stated), the growth was 111%. Work on `CC/C(=N\Nc1nc2ccccc2n1C)c1ccccn1` yielded a growth of 15.5%. With `CCCCCCC(C)N(CC(C)(C)O)C(=O)c1ccc([N+](=O)[O-])cc1` (configuration not stated) the growth was 101%. For `O=C1C(=O)c2ccccc2C(O)=C1CCCc1ccc(Oc2ccccc2)cc1`, the growth was 72.7%. `C=C[C@]1(C)C=C2C(=O)[C@@]3(O)OC[C@@]4(CCCC(C)(C)C43O)C2(O)C(O)C1` (some centres not stated) was tested, and the growth was 58.3%. In the case of `COc1ccc(/C=C2\CCCC3=C2N=C2SC=NN2C3c2ccc(OC)c(OC)c2)cc1OC` (configuration not stated), the growth is reported as 9.01% (active). Work on `CC(C)(C)c1ccc(OCCOC(=O)CBr)cc1` yielded a growth of 83.8%. `c1cc(C2CCCCC2)ccc1OCCCCCCN1CCNCC1` gave a growth of 48%. `CCOC(=O)c1c2c(cn1Cc1ccccc1)-c1oncc1CC2` showed a growth of 84.9%. `C/C(=N\Nc1cccc(Cl)n1)c1ccccn1` showed a growth of 20.2%. `CC(=O)c1ccc2c(c1)c1ccccc1n2C` showed a growth of 95.4%. Compound `CCCCN(CCCC)CCCNc1c2c(nc3ccc(Cl)cc13)CCCC2` has a growth of 102%. In the case of `COc1ccc(Cn2cc3c(c2)-c2oncc2CC3)cc1OC`, the growth is reported as 24.5%. Compound `C/C(=N\Nc1ccc(Cl)cn1)c1ccccn1` has a growth of 16.6%. Work on `NC(=O)c1c(Nc2ccccc2)nn2cc(-c3nc4ccccc4s3)c(N)nc12` yielded a growth of 102%. Compound `COC(=O)c1ccc2[nH]c(O)c(C(=Nc3ccc(N(C)C(=O)CN4CCN(C)CC4)cc3)c3cccc(OC)c3)c2c1` has a growth of 23.7%. Work on `Cc1nc2c(nnn2-c2ccccc2)c2nc(-c3ccc(Cl)cc3)oc(=O)c12` yielded a growth of 110%. `Clc1ccc(N/N=C(/c2ccccc2)c2ccccn2)nc1` gave a growth of 33.5%. Compound `COc1ccc(-c2nnc(SCC(=O)Nc3ccc(C(=O)/C=C/c4cc(OC)c(OC)c(OC)c4)cc3)n2-c2ccccc2)cc1OC` has a growth of 15.9% [100 µM]. In the case of `CCc1ccc(C(=Nc2ccc(N(C)C(=O)CN3CCN(C)CC3)cc2)c2c(O)[nH]c3ccc(C(=O)OC)cc23)cc1`, the growth is reported as -34.5% (active). `Cc1ccc(C(C)C)c(OCc2ccc(C(=O)N/N=C/c3cccc(O)c3O)cc2)c1` showed a growth of 23.7%.

From PubChem BioAssay (NCI)
